Test results: PubChem BioAssay (NCATS)
Several values for one entry are separate records, joined by “and”; a condition that tells them apart may be missing. Equal values may be shown once. A number with no mark means an inactive call. Records with an inconclusive call do not appear. Where a call stands in place of a potency, no number is given. Activity calls are given as the source filed them. Unless noted, calls follow the shape of the dose curve; as a rule, active = well fitted curve in the direction sought with a large enough effect; inconclusive = small, poorly fitted or top-dose-only effect, or another doubt; inactive = no such curve, though single readings can be large; an effect the other way counts as inactive or inconclusive.

Tests used:
[1] = target: Mitogen-activated protein kinase 10 (Mus musculus) (UniProt Q61831); experiment: JNK3 AlphaScreen Assay (AID 530; active = well fitted curve in either direction with a large enough effect, not every such curve was filed as active;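 also: kinase came from lysate of stimulated human HepG2 cells; signal reports phosphorylation of biotinylated GST-cJun 1-79 at Ser73 with 10 µM ATP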)
Outline: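 Biotinylated GST-cJun(1-79) served as substrate for JNK3 in HepG2 lysates stimulated with IL-1beta and TNF-alpha. ATP was 10 uM final, pH 7.6. Ser73 phosphorylation was quantified by AlphaScreen (680 nm excitation).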

[2] = Cell Viability - NIH 3T3 (AID 541); details: NIH 3T3 cell viability, qHTS; activity change, negative = cytotoxicity: at 92.2 µM (top of the series);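 also: cells exposed to compound for 40 hours; nearly all actives have a fitted effect of over 25% in size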; also: potency is read from the fitted curve at half-maximal effect
Outline: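 qHTS format; 40 hr compound exposure, 37 °C; CellTiter-Glo luminescence (cellular ATP) read-out after 20 min at RT. Decrease in ATP = cytotoxicity; AC50 from standard Hill fit.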

[3] = Cell Viability - Mesenchymal (AID 546);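 also: cells exposed to compound for 40 hours before reading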
Outline: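 In this qHTS cytotoxicity format, glomerulus-derived human mesenchymal kidney cells received compound for 40 hr, then luciferase-based ATP quantitation. Concentration-response data were fitted with the Hill equation.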

[4] = Cellular Toxicity (caspase-3) MRC-5 (AID 659)
Outline: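 Apoptosis readout in MRC-5 cells: luciferase light generated after caspase 3/7 cleaves a peptide-aminoluciferin substrate, measured post 16 hr compound incubation at 37 °C.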

[5] = Cellular Toxicity (caspase-3) Hek293 (AID 664); details: HEK293 caspase-3 activation, DMSO = 0%, 100 µM tamoxifen = 100%; at 92.2 µM (top of the series);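 also: cells exposed to compound for 16 h at 37 °C before readout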
Outline: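 Luminescent Caspase-Glo 3/7 readout (aminoluciferin release) in HEK293 cells after 16 h compound treatment, 37 °C. Normalization: DMSO = basal, 100 uM tamoxifen = 100% stimulation. Concentration-response fitted with standard Hill equation for AC50.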

[6] = MultiTox-Fluor Cytotoxicity Assay - LYMP1-002 - Live Cells (AID 955)
Outline: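 LYMP1-002 lymphoblastoid cells; 2500 cells/well; 16 hr compound exposure, 37 C; MultiTox-Fluor reagent 60 min RT; live-cell fluorescence Ex/Em=405/510; qHTS concentration-response, Hill-equation AC50; tetraoctylammonium bromide positive control.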

[7] = MultiTox-Fluor Cytotoxicity Assay - LYMP1-002 - Dead Cells (AID 960); also: nearly all actives have a fitted effect of over 60% in size
Outline: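 Readout: fluorescence at 485/520 from cell-impermeant bis-AAF-R110 cleaved by proteases leaking from damaged cells. LYMP1-002 lymphoblastoid line, 16 hr compound treatment at 37 C, concentration-response in qHTS format; Hill-equation AC50 values.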

[8] = Cell Viability - LYMP2-003 (AID 965);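 also: cells exposed to compounds for 24 h before reading; nearly all actives have a fitted effect of over 50% in size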
Outline: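 Human lymphoblastoid LYMP2-003 cells, 2500/well, exposed to compounds for 24 h at 37 C in complete medium. Viability read as intracellular ATP by CellTiter-Glo luminescence; AC50 from Hill-equation fits of qHTS concentration-response data.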

[9] = Cell Viability - LYMP2-017 (AID 972); also: nearly all actives have a fitted effect of over 55% in size
Outline: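 Luminescent ATP read-out (CellTiter-Glo, 30 min RT) reports viable cell number. Cells: human lymphoblastoid line, 2500 per well, 5 hr preincubation, 24 hr compound exposure at 37 C. AC50 is derived from qHTS concentration-response data using the standard Hill model.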

[10] = Cell Viability - LYMP2-021 (AID 974);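 also: compound exposure lasts 24 hours at 37 °C; nearly all actives have a fitted effect of over 55% in size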; also: potency is read from the fitted curve at half-maximal effect
Outline: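 ATP luminescence (CellTiter-Glo, 30 min RT) after 24 h compound exposure at 37 C; 2500 human lymphoblastoid cells/well, 5 h settle beforehand. Cytotoxicity = concentration-dependent ATP drop, AC50 by Hill fit.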

[11] = Cell Viability - LYMP2-016 (AID 984); also: nearly all actives have a fitted effect of over 55% in size
Outline: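 Human lymphoblastoid LYMP2-016 cells, 2500 per well, treated with compounds for 24 h at 37 C. Viability read as intracellular ATP by CellTiter-Glo luminescence after 30 min at room temperature; AC50 from Hill fits of concentration-response.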

[12] = Cell Viability - LYMP1-002 - Assay at 24 hr (AID 993)
Outline: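 CellTiter-Glo luminescence (intracellular ATP) after 24 h compound exposure, 37 C, in LYMP1-002 human lymphoblastoid cells; decreased ATP taken as cytotoxicity. AC50 from standard Hill fit of concentration-response curves.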

[13] = target: Vitamin D3 receptor (Homo sapiens) (UniProt P11473); experiment: qHTS assay for small molecule agonists of vitamin D receptor signaling (AID 588543; calls by dose curve)
Outline: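 VDR-UAS-bla HEK293T cells, 2000/well, 2% charcoal-stripped FBS; compound titration 16 h at 37 C; CCF4 beta-lactamase ratio read. Normalized to 50 nM 1-alpha,25-dihydroxyvitamin D3 (100%) and DMSO; Hill fit gives EC50, efficacy.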

[14] = qHTS assay for small molecule disruptors of the mitochondrial membrane potential - 5 hr assay (AID 651755; calls by dose curve; also: nearly all actives have a fitted effect of over 40% in size)
Outline: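 Seed HepG2 overnight, add compound, incubate 5 hr at 37C and 5% CO2, stain 30 min with Mito-MPS, then measure monomer (490/535 nm) and aggregate (540/590 nm) fluorescence.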

[15] = target: Tumor necrosis factor (Homo sapiens) (UniProt P01375); experiment: qHTS assay to identify small molecules that stimulate Tumor Necrosis Factor-alpha (TNF-alpha) secretion (AID 651757; active = well fitted curve in the direction sought with a large enough effect in the signal ratio; the % refers to the signal ratio)
Outline: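 THP-1 cells, 3000/well; compound 17 hrs, 37 C; add cryptate/XL665 anti-TNF-alpha antibody pair; 3 hr RT; TR-FRET (HTRF) read of secreted TNF-alpha. Quantitative HTS format.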

[16] = target: Nuclear receptor ROR-gamma (Homo sapiens) (UniProt P51449); experiment: qHTS assay for small molecule antagonists of the retinoid-related orphan receptor gamma (ROR-gamma) signaling pathway (AID 651802);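 also: CHO cells with doxycycline-induced ROR-gamma expression; luciferase reporter luminescence driven by ROR response element; nearly all actives have a fitted effect of over 60% in size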
Outline: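 Luciferase read-out: ONE-Glo luminescence after 30 min at room temperature, following 16hr doxycycline induction at 37C, 5% CO2 of CHO cells with TET-inducible ROR and RORE-LUC reporter; decreased luminescence = reduced reporter activity.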

[17] = qHTS assay for small molecule agonists of the antioxidant response element (ARE) signaling pathway measured by Nrf2-dependant transcriptional activity - cell viability counter screen (AID 720653; active = well fitted curve in the direction sought with a large enough effect in the repeat runs; an effect the other way counts as inactive or inconclusive); details: ARE-bla HepG2 viability, CellTiter-Glo ATP luminescence, 16 h; active compounds read low
Outline: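 ARE-bla HepG2 cells (2,000/well) rested 5 hrs at 37C/5% CO2, then exposed to compounds in DMSO for 16 hrs. Viability was read in the same wells as intracellular ATP by luminescence, 30 min at room temperature after reagent addition.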

[18] = target: Nuclear receptor subfamily 1 group I member 2 (Rattus norvegicus) (UniProt Q9R1A7); experiment: qHTS assay for small molecule activators of the rat pregnane X receptor (rPXR) signaling pathway (AID 651751; call rule not given here); details: rPXR reporter cells, luciferase (One-Glo), 24 h
[19] = qHTS assay for small molecule activators of the human pregnane X receptor (PXR) signaling pathway (AID 720659; call rule not given here)
[20] = target: Cytochrome P450 3A4 (Homo sapiens) (UniProt P08684); experiment: qHTS Assay for Inhibitors and Substrates of Cytochrome P450 3A4 (AID 884); also: nearly all actives have a fitted effect of over 50% in size
Outline: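 Luminescent readout of luciferin produced by CYP3A4 (20 nM) dealkylation of Luciferin-PPXE, 25 uM (its KM). NADPH-driven reaction ran 60 min at RT after 10 min compound preincubation; data scaled to 57 uM ketoconazole as 100% inhibition.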

Sequence of Vitamin D3 receptor (Homo sapiens) (P11473 whole entry, looked up): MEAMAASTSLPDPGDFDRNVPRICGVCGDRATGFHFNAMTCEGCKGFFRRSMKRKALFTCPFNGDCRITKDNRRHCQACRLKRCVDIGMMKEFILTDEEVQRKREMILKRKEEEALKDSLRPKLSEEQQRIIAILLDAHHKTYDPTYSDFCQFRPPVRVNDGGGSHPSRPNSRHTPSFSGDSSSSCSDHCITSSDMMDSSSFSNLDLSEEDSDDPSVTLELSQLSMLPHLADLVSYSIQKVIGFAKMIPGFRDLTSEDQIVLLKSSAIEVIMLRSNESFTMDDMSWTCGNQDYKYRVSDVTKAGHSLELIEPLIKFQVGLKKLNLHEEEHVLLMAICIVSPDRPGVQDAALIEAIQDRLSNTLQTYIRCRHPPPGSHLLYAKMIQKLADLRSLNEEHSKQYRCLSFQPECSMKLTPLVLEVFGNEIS
Sequence of Cytochrome P450 3A4 (Homo sapiens) (P08684 whole entry, looked up): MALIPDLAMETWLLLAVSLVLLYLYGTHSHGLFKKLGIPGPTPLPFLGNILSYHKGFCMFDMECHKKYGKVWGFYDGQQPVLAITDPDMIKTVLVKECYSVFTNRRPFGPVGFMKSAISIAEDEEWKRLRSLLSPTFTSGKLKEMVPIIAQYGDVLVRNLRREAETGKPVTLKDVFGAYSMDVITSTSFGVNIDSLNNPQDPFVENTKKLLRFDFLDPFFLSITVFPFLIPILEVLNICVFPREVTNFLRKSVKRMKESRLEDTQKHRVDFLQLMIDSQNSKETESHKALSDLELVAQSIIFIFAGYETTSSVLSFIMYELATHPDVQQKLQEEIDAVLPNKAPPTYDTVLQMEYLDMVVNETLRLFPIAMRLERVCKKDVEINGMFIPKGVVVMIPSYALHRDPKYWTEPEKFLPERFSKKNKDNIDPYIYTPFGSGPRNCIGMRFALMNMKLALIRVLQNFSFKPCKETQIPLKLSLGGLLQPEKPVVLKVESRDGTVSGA
Sequence of Tumor necrosis factor (Homo sapiens) (P01375 whole entry, looked up): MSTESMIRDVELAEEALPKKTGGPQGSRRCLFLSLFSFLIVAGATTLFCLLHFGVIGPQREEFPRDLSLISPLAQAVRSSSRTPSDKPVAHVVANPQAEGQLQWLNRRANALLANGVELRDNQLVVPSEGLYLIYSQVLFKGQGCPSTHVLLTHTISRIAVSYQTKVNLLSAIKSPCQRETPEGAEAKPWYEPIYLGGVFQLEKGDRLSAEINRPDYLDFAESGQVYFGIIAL
Sequence of Nuclear receptor subfamily 1 group I member 2 (Rattus norvegicus) (Q9R1A7 whole entry, looked up): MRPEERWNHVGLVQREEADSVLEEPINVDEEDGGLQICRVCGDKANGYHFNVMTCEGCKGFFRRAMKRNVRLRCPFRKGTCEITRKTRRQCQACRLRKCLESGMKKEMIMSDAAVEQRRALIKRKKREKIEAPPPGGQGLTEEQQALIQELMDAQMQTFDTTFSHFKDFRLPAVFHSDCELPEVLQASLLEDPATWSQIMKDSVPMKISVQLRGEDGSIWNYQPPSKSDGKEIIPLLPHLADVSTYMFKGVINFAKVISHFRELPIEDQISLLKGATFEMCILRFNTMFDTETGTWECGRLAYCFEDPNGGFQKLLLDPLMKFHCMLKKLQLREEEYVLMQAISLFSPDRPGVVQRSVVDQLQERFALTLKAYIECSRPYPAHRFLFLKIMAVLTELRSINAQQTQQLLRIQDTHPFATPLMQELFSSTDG
Sequence of Nuclear receptor ROR-gamma (Homo sapiens) (P51449 whole entry, looked up): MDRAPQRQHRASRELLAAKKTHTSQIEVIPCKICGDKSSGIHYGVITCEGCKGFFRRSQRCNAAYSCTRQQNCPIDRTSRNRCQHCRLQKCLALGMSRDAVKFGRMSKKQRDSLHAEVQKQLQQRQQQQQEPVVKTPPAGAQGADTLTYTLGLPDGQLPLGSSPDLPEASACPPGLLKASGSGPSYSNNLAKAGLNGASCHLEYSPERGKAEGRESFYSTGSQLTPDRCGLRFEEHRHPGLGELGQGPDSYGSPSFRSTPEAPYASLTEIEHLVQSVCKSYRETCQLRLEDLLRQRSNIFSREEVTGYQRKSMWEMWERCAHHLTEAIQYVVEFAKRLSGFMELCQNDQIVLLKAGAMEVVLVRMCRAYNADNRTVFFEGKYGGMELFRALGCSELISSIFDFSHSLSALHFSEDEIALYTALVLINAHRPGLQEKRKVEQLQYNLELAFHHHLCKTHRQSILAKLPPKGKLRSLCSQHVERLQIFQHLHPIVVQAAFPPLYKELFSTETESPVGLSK

| Compound | Potency [1] | Potency [2] | Potency [3] | outcome [4] | caspase-3 activation [5] | outcome [6] | Potency [7] | Potency [8] | Potency [9] | Potency [10] | Potency [11] | Potency [12] | outcome [13] | Potency [14] | outcome [15] | Potency [16] | max response [17] | max response [18] | outcome [19] | Potency [20] |
| --- | --- | --- | --- | --- | --- | --- | --- | --- | --- | --- | --- | --- | --- | --- | --- | --- | --- | --- | --- | --- |
| Oc1cc(Cl)ccc1Cl | inactive | inactive | inactive | inactive | -1.46% | inactive | inactive | inactive | inactive | inactive | inactive | inactive | inactive | inactive | inactive | inactive | 14.5% and -2.04% | -2.5% and -2.48% | inactive |  |
| CN=C=O | inactive | inactive | inactive | inactive | 1.04% | inactive | inactive | inactive | inactive | inactive | inactive | inactive |  | inactive | inactive | inactive | -4.34% | 8.83% | inactive | inactive |
| O=Cc1ccc2c(c1)OCO2 | inactive |  | inactive | inactive | 0.153% | inactive | inactive | inactive | inactive | inactive | inactive | inactive | inactive | inactive | inactive | inactive |  | 2.27% | inactive | inactive |
| C=CC(=O)OCC(CC)CCCC (stereo unspecified) | inactive | inactive | inactive | inactive | 2.19% | inactive | inactive | inactive | inactive |  | inactive | inactive | inactive | inactive | inactive | inactive | -8.13% and 5.16% | -2.19% and -0.52% | inactive | inactive |
| Nc1cc(Cl)ccc1Cl | inactive | inactive | inactive | inactive | -0.435% |  | inactive | inactive | inactive | inactive |  | inactive |  | inactive | inactive | inactive | 5.24% | 4.7% | inactive | inactive |
| CC(Cl)CCl (stereo unspecified) | inactive | inactive | inactive | inactive | -1.21% | inactive | inactive | inactive | inactive | inactive | inactive | inactive | inactive | inactive | inactive | inactive | -12.6% | 3.07% | inactive | inactive |
| Cc1ccc(N)c(N)c1 | inactive | 5.01 µM (active) |  | inactive | 8.54% | inactive | inactive |  |  | 31.6 µM (active) | inactive | inactive | inactive |  |  | inactive | -6.6% |  |  |  |
| CCOP(=S)(OCC)SCCSCC |  | inactive | inactive |  | 0.951% | inactive | inactive | inactive | inactive | inactive |  | inactive |  | inactive | inactive | inactive | -4.12% and 4.55% | 1.52% and -3.09% |  |  |
| O=[N+]([O-])c1ccc(Cl)cc1 |  | inactive | inactive | inactive | -0.181% | inactive | inactive | inactive |  | inactive | inactive |  | inactive | inactive | inactive | inactive | -7.74% and 0.776% | 5.34% and 1.87% | inactive | inactive |
| CCOS(C)(=O)=O |  | inactive | inactive | inactive | -3.11% |  | inactive | inactive | inactive | inactive | inactive | inactive | inactive | inactive | inactive | inactive | -5.61% | 1.86% | inactive | inactive |
| Cl/C=C\Cl | inactive | inactive | inactive | inactive | 0.708% | inactive |  |  | inactive | inactive |  | inactive | inactive |  | inactive | inactive | -3.68% | 3.59% | inactive | inactive |
| CC(Cl)(Cl)Cl |  | inactive | inactive | inactive | -1.64% | inactive |  | inactive | inactive | inactive | inactive | inactive | inactive | inactive | inactive | inactive | 0.834% and -5.56% | -1.71% and -2.72% | inactive | inactive |
| O=C(Cl)OCc1ccccc1 | inactive | inactive | inactive |  | 0.783% | inactive | inactive | inactive | inactive |  | inactive | inactive | inactive | inactive | inactive | inactive | 6.86% | 4.69% | inactive | inactive |
| CCCCCCCCCCCOC(=O)c1ccccc1C(=O)OCCCCCCCCCCC | inactive | inactive | inactive | inactive |  |  | inactive | inactive | inactive | inactive | inactive | inactive | inactive | inactive | inactive | inactive | 3.11% | 1.44% |  | inactive |
| Cc1ccccc1[N+](=O)[O-] | inactive | inactive | inactive | inactive | -0.618% | inactive | inactive | inactive | inactive | inactive | inactive | inactive | inactive |  | inactive | inactive | 11.5% | -2.44% | inactive | inactive |
